# For some assays here: Potency and affinity values are given separately.
# What was measured:
# Set-up in all cases: scale not given: direction of the effect not stated beside the values
# [1] = molecular target: Protein translocase subunit SecA (Escherichia coli (strain K12)) (UniProt P10408); assay: Assay to Identify E. coli SecA ATPase Inhibitors; type: functional; settings: 30 µM
# [2] = molecular target: T1, Ubiquitin-activating enzyme e1, putative (Leishmania donovani (strain BPK282A1)) (UniProt E9BSI1); assay: Leishmania donovani Ubiquitin Activating Enzyme (LdE1); type: functional; settings: 30 µM
# T1 sequence (whole entry): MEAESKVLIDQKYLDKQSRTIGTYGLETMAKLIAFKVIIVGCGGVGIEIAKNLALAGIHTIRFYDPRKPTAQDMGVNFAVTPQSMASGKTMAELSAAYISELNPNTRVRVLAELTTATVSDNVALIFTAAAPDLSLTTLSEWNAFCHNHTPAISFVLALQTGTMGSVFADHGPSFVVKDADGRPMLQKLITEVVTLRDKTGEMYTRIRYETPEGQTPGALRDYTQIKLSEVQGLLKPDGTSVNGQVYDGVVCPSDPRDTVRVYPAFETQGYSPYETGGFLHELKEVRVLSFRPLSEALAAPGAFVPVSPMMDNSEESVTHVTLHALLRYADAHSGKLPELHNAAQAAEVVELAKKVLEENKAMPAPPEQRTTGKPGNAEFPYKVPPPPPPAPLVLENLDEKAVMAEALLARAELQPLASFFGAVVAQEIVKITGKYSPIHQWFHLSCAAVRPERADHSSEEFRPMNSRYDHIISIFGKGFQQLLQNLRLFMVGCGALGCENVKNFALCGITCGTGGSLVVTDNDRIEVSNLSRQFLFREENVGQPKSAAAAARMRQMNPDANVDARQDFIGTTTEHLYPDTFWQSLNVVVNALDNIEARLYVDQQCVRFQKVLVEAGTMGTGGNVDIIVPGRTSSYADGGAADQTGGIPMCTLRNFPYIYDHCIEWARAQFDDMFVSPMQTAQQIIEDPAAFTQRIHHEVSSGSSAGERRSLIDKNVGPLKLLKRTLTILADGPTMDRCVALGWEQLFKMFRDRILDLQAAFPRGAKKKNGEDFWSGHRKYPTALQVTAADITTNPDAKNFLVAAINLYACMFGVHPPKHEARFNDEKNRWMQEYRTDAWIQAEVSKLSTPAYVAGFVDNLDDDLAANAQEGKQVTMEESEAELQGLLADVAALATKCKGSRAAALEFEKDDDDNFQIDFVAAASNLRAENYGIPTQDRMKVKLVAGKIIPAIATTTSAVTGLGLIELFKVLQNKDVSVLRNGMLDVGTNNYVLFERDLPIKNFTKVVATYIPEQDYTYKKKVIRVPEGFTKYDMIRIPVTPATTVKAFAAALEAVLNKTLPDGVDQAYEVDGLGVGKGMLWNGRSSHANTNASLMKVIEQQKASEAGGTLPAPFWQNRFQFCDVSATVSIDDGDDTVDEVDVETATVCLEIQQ
# [3] = molecular target: AMP-activated protein kinase, AMPK (Homo sapiens) (UniProt P54646+O43741+P54619+Q9UGJ0+Q9Y478+Q13131+Q9UGI9); assay: AMP-dependent Kinase enzyme assay. An in vitro enzyme assay that detects ADP turnover that is directly proportional to AMPK activity. This uses naive AMPK that is activated during the assay with MK-8722; type: functional; settings: 30 µM
# [4] = molecular target: Sialic acid-binding Ig-like lectin 9 (Homo sapiens) (UniProt Q9Y336); assay: Hs-Siglec9 ALPHAscreen SOP 20170721; settings: 10 µM
# Sialic acid-binding Ig-like lectin 9 (Homo sapiens), sequence (Q9Y336 whole entry): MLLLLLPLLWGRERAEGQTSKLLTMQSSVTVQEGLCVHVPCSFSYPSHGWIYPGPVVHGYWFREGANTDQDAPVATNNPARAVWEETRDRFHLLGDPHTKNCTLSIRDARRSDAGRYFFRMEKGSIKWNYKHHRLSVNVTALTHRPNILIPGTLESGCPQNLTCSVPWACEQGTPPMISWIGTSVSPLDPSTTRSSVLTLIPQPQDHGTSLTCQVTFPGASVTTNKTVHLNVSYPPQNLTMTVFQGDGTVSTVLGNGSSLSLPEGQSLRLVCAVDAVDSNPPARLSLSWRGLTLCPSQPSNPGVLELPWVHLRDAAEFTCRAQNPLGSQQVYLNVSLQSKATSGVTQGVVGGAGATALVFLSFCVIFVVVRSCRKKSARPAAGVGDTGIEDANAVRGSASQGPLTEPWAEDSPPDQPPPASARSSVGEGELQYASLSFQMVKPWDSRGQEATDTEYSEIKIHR
# Trypanosoma cruzi = assay: Trypanosoma cruzi phosphomannomutase and mannose-1-phosphate guanylyltransferase assay; type: functional; settings: 10 µM
# [5] = molecular target: T2, Arginase-2, mitochondrial (Homo sapiens) (UniProt P78540); assay: in vitro enzyme assay to detect the production of urea directly proportional to the activity of Arginase II; type: functional; settings: 33.3 µM; also: in the data most compounds retested in dose-response had high values
# T2 sequence (whole entry): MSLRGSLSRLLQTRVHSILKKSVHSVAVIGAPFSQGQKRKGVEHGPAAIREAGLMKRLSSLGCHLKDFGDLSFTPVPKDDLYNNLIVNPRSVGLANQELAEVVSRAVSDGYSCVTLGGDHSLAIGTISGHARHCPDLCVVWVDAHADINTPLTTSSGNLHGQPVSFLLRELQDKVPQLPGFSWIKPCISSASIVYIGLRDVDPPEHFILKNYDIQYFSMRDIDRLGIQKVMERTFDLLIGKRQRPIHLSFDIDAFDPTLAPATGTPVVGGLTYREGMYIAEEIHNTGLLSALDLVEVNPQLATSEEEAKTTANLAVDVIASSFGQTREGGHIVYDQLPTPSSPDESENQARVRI
# [6] = molecular target: T3, Proteasome subunit beta (Trypanosoma cruzi) (UniProt O96673); assay: Trypanosoma cruzi proteasome chymotrypsin-like activity (TcProtChymo) assay.; also: in the data most compounds retested in dose-response had high values; type: functional; settings: 9.37 µM
# T3 sequence (whole entry): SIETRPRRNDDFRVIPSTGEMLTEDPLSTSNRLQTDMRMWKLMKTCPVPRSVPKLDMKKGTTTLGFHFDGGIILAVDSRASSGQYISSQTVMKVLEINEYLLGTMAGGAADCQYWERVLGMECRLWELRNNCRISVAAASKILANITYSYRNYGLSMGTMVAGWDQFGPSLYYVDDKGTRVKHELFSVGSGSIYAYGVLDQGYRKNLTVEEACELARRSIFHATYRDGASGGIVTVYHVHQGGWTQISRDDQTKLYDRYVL
# Homo sapiens = species: Homo sapiens; assay: To identify inhibition of the IFN signalling (Jak-Stat) pathway via expression of an eGFP reporter gene under the control of an IFN-stimulated response element (ISRE) containing MxA promoter.; type: functional; settings: 30 µM
# [7] = molecular target: T4, Tyrosyl-tRNA synthetase, putative (Trypanosoma cruzi (strain CL Brener)) (UniProt Q4DSP6); assay: Trypanosoma cruzi tyrosyl tRNA synthetase (TcYRS) _High Tyrosine SOP; type: functional; settings: 30 µM; also: in the data most compounds retested in dose-response had high values
# T4 sequence (whole entry): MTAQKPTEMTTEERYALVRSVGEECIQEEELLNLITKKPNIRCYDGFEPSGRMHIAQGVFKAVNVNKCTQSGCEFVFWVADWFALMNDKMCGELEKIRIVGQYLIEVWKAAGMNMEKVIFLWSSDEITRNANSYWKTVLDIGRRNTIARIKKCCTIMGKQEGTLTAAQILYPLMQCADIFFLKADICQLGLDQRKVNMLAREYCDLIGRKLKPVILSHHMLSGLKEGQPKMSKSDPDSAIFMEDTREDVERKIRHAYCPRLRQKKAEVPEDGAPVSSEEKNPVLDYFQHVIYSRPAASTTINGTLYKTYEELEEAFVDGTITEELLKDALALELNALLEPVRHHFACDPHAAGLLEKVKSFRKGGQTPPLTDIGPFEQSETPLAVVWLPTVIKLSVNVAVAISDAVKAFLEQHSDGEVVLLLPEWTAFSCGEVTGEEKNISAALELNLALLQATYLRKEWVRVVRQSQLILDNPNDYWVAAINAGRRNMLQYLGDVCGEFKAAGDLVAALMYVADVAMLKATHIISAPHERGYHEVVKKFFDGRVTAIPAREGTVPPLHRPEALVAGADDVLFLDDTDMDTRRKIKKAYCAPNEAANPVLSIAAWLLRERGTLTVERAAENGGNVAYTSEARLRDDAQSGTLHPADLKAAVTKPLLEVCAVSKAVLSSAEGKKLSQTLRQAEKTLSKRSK
# [8] = molecular target: T4, Tyrosyl-tRNA synthetase, putative (Trypanosoma cruzi (strain CL Brener)); assay: Trypanosoma cruzi tyrosyl tRNA synthetase (TcYRS) SOP; type: functional; settings: 30 µM
# [9] = molecular target: Chromo domain-containing protein 1 (Saccharomyces cerevisiae (strain ATCC 204508 / S288c) (Baker's yeast)) (UniProt P32657); assay: ScCHD-1 Enzyme Inhibition Assay; type: functional; settings: 30 µM; also: in the data most compounds retested in dose-response had high values
# Chromo domain-containing protein 1 (Saccharomyces cerevisiae (strain ATCC 204508 / S288c) (Baker's yeast)), sequence (P32657 whole entry, the tested form may be a part): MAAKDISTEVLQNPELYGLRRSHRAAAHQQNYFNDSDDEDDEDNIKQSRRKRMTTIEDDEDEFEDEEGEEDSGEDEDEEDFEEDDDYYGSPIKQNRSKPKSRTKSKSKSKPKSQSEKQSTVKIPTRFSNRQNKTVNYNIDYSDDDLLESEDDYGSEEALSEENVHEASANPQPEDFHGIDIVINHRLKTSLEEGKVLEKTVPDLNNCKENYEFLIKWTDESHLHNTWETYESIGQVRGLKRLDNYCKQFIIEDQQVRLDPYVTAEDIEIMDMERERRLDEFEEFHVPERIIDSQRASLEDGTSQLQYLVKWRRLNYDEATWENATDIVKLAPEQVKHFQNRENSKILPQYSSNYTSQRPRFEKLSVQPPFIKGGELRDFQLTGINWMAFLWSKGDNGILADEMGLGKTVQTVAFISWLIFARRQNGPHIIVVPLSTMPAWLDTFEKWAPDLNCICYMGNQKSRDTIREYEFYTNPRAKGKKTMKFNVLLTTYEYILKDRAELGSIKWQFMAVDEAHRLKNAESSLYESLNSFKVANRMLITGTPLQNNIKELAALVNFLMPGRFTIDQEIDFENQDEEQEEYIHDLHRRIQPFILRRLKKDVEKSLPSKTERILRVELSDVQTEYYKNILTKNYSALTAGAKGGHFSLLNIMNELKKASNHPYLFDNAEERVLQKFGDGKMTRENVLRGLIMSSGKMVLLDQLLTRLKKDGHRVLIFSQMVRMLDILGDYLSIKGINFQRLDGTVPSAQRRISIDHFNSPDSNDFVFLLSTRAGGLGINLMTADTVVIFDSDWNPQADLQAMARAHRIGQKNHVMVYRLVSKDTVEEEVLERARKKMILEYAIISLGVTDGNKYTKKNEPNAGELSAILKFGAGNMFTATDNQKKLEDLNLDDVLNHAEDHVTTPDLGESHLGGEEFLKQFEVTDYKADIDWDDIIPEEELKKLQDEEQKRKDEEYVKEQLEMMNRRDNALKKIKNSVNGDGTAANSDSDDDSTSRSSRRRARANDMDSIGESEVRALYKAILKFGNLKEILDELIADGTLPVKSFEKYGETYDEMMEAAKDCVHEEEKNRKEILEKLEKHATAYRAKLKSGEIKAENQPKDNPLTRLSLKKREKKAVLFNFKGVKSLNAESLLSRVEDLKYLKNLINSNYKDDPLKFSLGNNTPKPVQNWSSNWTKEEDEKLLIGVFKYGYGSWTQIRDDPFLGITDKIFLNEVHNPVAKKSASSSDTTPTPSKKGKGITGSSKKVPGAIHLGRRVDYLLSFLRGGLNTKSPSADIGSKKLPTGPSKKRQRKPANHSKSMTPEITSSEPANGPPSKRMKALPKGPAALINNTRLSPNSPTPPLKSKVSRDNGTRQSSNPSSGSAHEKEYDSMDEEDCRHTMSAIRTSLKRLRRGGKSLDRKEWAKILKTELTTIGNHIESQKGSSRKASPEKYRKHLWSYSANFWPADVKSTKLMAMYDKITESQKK
# Protein translocase subunit SecA (Escherichia coli (strain K12)), sequence (P10408 whole entry): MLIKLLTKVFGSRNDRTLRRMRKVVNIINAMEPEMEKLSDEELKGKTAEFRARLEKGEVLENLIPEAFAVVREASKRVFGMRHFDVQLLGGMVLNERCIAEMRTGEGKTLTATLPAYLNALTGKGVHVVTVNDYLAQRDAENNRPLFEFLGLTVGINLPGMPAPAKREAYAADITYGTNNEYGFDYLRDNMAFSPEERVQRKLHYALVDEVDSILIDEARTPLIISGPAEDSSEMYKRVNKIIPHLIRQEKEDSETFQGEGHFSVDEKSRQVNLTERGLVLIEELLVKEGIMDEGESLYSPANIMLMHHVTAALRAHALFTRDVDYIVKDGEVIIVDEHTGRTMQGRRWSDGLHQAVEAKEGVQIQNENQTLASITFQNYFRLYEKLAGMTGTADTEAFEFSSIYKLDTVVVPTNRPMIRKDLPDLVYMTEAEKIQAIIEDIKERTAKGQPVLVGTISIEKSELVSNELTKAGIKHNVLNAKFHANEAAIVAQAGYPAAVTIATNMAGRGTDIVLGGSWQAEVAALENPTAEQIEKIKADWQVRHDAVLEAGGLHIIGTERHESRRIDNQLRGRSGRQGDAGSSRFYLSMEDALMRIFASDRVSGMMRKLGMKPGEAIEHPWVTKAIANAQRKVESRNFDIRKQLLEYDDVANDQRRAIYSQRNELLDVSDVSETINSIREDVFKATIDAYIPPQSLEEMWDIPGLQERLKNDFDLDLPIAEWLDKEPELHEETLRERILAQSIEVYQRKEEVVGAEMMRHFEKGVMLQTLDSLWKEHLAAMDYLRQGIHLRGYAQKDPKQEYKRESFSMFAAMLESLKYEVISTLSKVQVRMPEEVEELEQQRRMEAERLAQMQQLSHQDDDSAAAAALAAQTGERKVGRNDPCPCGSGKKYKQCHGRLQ
Compound,Percent Effect [1] [%],Percent Effect [2] [%],Percent Effect [3] [%],Percent Effect [4] [%],Percent Effect (Trypanosoma cruzi) [%],Percent Effect [5] [%],Percent Effect [6] [%],Percent Effect (Homo sapiens) [%],Percent Effect [7] [%],Percent Effect [8] [%],Percent Effect [9] [%]
CC(=O)N1CC(=O)N(c2cnn(C)c2)CC12CCN(Cc1ccsc1)C2 (configuration not stated),-5.9,2.7,-4.89,3.54,-6.05,-1.25,18.3,13.5,3.96,3.66,-3.49
COC[C@H]1CCC[C@]12CN(C(=O)NCc1ccccc1)CCO2,-5,20,-4.55,9.51,2.75,-7.22,13.5,2.52,3.17,10.3,-9.21
COc1ccc(C(=O)N2Cc3c(Cn4ccnc4)nn(C)c3C2)cc1,-2.78,8,5.76,-5.42,3.15,-1.63,12.1,7.14,5.32,11.5,-3.95
O=S(=O)(CCN1CCOC(Cn2cncn2)C1)c1ccccc1 (configuration not stated),-1.18,5.41,-4.67,12.3,3.81,2.23,-0.0858,-5.62,0,3.7,-11.6
CC(=O)N(Cc1ncc(C(C)C)o1)C1CCN(Cc2nccn2C)C1 (configuration not stated),-2.57,13.5,-4.73,4.8,3.25,-1.29,14.4,-11.4,10.9,28.1,-1.74
O=C(CCc1ccc(Br)cc1F)NS(=O)(=O)c1ccc2c(c1)OCCO2,-4.85,-6.33,13.3,0.4,-2.15,1.07,4.97,18.6,-18.8,-17.7,-2.67
Cc1ccn(-c2ccc(C(=O)N3CCCC(n4ccnc4)C3)cc2)n1 (configuration not stated),1.74,-2.53,4.22,-1.83,1.6,2.66,-2.21,1.73,4.43,-3.8,-1.63
CC(Cn1ccnc1)NC(=O)C1(c2ccc(F)cc2)CC1 (configuration not stated),-2.91,17.7,-3.38,-4.39,2.93,-3.42,4.83,-2.07,1.48,16.5,-3.1
Cc1cnc(CNc2c(F)cccc2-n2cccn2)o1,3.66,12.5,-4.76,5.6,-8.46,2.65,13.7,5.49,4.21,5.13,101
Cn1ncc2c(=O)[nH]c(CN3CCCC3c3cccs3)nc21 (configuration not stated),-2.36,20.2,-1.76,-3.9,-5.38,1.14,5.32,15.9,7.39,11.4,-5.13
Cn1cc2c(n1)C(COCC1CC1)CN(Cc1ccccn1)C2 (configuration not stated),-6.24,-2.7,0.433,-2.97,4.2,-0.319,9.22,9.46,6.49,10.3,4.91
Cc1cn2c(n1)CCC(NC(=O)c1cc(C(C)C)no1)C2 (configuration not stated),-4.48,10.4,2.99,6.7,1.67,1.05,4.93,3.25,6.67,14.1,-23
CC(C)Nc1nc(N2CCCC2)nc2c1CN(C(C)C)CC2,1.43,-2.67,-5.03,21.2,4.63,-29.6,14.7,-15.2,5.21,-2.5,-5.55
Cc1nn(C)c(C)c1C1CCCN1C(=O)c1ccc(NC2CC2)nc1 (configuration not stated),-1.33,16.2,-3.14,10.9,0.464,-4.25,5.92,22.6,7.92,18.3,-2.71
CCOC(=O)c1sc2ccsc2c1CN,-2.04,-5.41,-6.96,-0.173,-5.29,3.88,-7.36,20.9,0,-1.22,5.83
O=C(CN1CCCCC1Cn1cncn1)NCc1ccccn1 (configuration not stated),-0.608,2.53,-4.5,-1.76,-5,5.32,-6.31,11,4.43,3.8,-4.29
CNC(=O)c1cnc(/C=C/c2cc(OC)c(OC)c(OC)c2)s1,-3.62,16.2,-4.03,8.07,1.56,21.2,16,40.4,9.9,18.3,-13
CC(OCC(F)(F)F)C(=O)Nc1ccc(-n2cncn2)nc1 (configuration not stated),-3,2.6,24.5,-9.5,-1.27,1.05,8.49,22.3,5.71,9.41,-17.1
Cc1scc(C(=O)N2CCC3(CCCN(C)C3=O)C2)c1-c1ccccc1 (configuration not stated),-0.994,0,1.8,-1.74,-3.09,1.91,7.41,-8.13,-2.65,9.76,-4.36
CCc1cccc(OCC(=O)N2CCCC(n3cncn3)C2)c1 (configuration not stated),-5.42,13.5,1.85,-1.09,-5.57,2,13,14.3,5.42,11.1,-4.63
O=C(CCCOc1ccc(F)cc1F)N1CCCC1Cn1cccn1 (configuration not stated),-7.68,15.8,-5.85,17.7,4.01,1.8,8.38,9.96,5.42,16.1,-6.65
O=C(c1cccnc1)N1CCCC2(CCN(c3ccsc3)C2=O)C1 (configuration not stated),-2.21,10.4,15.5,-9.57,-8.19,11,20.9,9.28,-7.41,1.28,-9.17

# Source: ChEMBL document CHEMBL3988442, “University of Dundee, Small-Polar-MMV Screening Library” (2021)
